# Source: PubChem BioAssay (EPA / NIEHS)
# A structure can be active in one record and inactive in another. Calls of active or inactive are those of the source. Rule for the calls: active = hit-call score of the fitted dose curve at least 0.9, where 1 is the maximum; inactive = score below 0.9.
# Assay: ATG_TAL_CIS: Attagene CIS-FACTORIAL HepG2 Assay for human TAL Basal Promoter (AID 2282966);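 note: background control endpoint measuring basal TAL promoter reporter mRNA not a specific factor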
# Conditions: HepG2 Attagene cis-factorial TAL promoter reporter; actives raise or lower the signal
# In short: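 Steps: transfect HepG2 with multiple reporter transcription units; dose 24 h; isolate RNA, reverse-transcribe, PCR-amplify, label with 6-FAM, digest with HpaI; resolve by capillary electrophoresis. Bidirectional fitting against DMSO baseline.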
Structure (SMILES),outcome,AC50
C[C@]12CCC(=O)C=C1CC[C@@H]1[C@@H]2CC[C@@]2(C)[C@H]1CC[C@]2(C)O,inactive,
Cc1ccccc1CO[C@@H]1C[C@@]2(C(C)C)CC[C@]1(C)O2,inactive,
CCC(C)c1cc([N+](=O)[O-])cc([N+](=O)[O-])c1O (stereo unspecified),inactive,
c1cc2ccc3cccc4ccc(c1)c2c34,inactive,
Cc1ccccc1O,inactive,
CCC(=O)O[C@H]1CC[C@H]2[C@@H]3CCC4=CC(=O)CC[C@]4(C)[C@H]3CC[C@]12C,inactive,156 µM (active)
CC(C)(c1ccccc1)c1ccc(O)cc1,inactive,
ClC(Cl)=C(c1ccc(Cl)cc1)c1ccc(Cl)cc1,inactive,
O=C(O)C(F)(F)C(F)(F)C(F)(F)C(F)(F)C(F)(F)C(F)(F)C(F)(F)C(F)(F)C(F)(F)F,inactive,61.9 µM (active)
CO/C=C(/C(=O)OC)c1ccccc1COc1cccc(C(F)(F)F)n1,inactive,
OCC(O)CO,inactive,
Oc1c(Cl)c(Cl)c(Cl)c(Cl)c1Cl,inactive,26.4 µM (active)
Clc1ccc(C(c2ccccc2Cl)C(Cl)(Cl)Cl)cc1 (stereo unspecified),inactive,
N#Cc1ccc(N(CC(N)=O)CC(F)(F)F)cc1C(F)(F)F,inactive,
Cc1ccccc1[N+](=O)[O-],inactive,
CCOC(=O)C(O)(c1ccc(Cl)cc1)c1ccc(Cl)cc1,inactive,
Sc1ccccc1,inactive,

Structure (SMILES),outcome,AC50
Clc1ccc(Cl)cc1,inactive,
CN(C)CCO,inactive,
Cc1cc(-c2ccc(N)c(C)c2)ccc1N,inactive,
CCCCCCCCCc1ccc(O)cc1,inactive,
CC(C)C(=O)OCC(C)(C)C(OC(=O)C(C)C)C(C)C (stereo unspecified),inactive,
CC(C)(O)C(=O)Nc1ccc([N+](=O)[O-])c(C(F)(F)F)c1,inactive,
CCOP(=S)(OCC)SCSC(C)(C)C,inactive,
O=C(O)C(F)(F)C(F)(F)C(F)(F)C(F)(F)C(F)(F)C(F)(F)C(F)(F)C(F)(F)F,inactive,
CC(c1ccc(O)cc1)(c1ccc(O)cc1)c1ccc(O)cc1,inactive,
COc1ccc(O)c(C(C)(C)C)c1,inactive,
Oc1ccc(C(c2ccc(O)cc2)(C(F)(F)F)C(F)(F)F)cc1,inactive,
CCNc1nc(NC(C)C)nc(SC)n1,inactive,
O=S(=O)(O)C(F)(F)C(F)(F)C(F)(F)C(F)(F)C(F)(F)C(F)(F)F,inactive,
ClC1=C(Cl)[C@]2(Cl)[C@@H]3[C@H]4C[C@H]([C@@H]5O[C@H]45)[C@@H]3[C@@]1(Cl)C2(Cl)Cl,inactive,
CCCCCCCCOC(=O)c1ccccc1C(=O)OCCCCCCCC,inactive,
Nc1ccc(-c2ccc(N)cc2)cc1,inactive,
